Data published in PubChem BioAssay.

Test: probe aXIP binding to arrayed compounds – biochemical, NeuroSMM set, 635/667 nm fluorescence, primary screen (AID 1119);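 note: probe is the protein aXip251-270 applied at 1 µg/mL to compound-printed slides; binding of probe to printed compounds measured as 667 nm fluorescence plus signal to noise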
Settings: small-molecule microarray, higher = more signal, called active from +8 up or from −8 down

Composite Z-score, inactive:
Cc1ccc(S[C@]2(C(=O)NCCCN(C)C)CC(=O)N(C3CCCCC3)[C@@H]2c2ccc(CO)cc2I)cc1 -0.102
O=C1C2C=CC(C(O)C#Cc3ccccc3)N(Nc3ccccc3)C2C(=O)N1c1ccccc1 (stereo unspecified) 0.634
O=C1NC(=O)C2C1C=CC(C(O)C=Cc1ccc([N+](=O)[O-])cc1)N2Nc1ccccn1 (stereo unspecified) 1.28
Cc1ccc(S(=O)(=O)N[C@H]2COC(=O)CC=C[C@H](C)COC(=O)N[C@@H](C)C(=O)CC=C[C@@H]2C)cc1 -1.01
Cc1ccc(N2C(=O)c3ccccc3[C@](C)(C(=O)NCC(C)C)[C@@H]2c2ccc(CO)cc2)nc1 0.917
O=C1C2C=CC(C(O)c3ccccc3)N(n3cnnc3)C2C(=O)N1Cc1ccccc1 (stereo unspecified) 0.0912
COc1cc([C@@H]2N[C@H](C(=O)O)Cc3c2[nH]c2ccccc32)cc(OC)c1OC -0.651
C=CCNC(=O)[C@H]1[C@@H]2C(=O)O[C@@H](c3ccccc3)[C@@H](c3ccccc3)N2[C@@H](c2ccc(O)cc2)[C@]12C(=O)Nc1ccc(C#CCNC(N)=O)cc12 0.593
CCC#CCN(Cc1ccccc1Br)[C@H](/C=C/c1ccccc1)[C@@H](O)Cc1ccccc1 0.12
CCCC=C(CCC)[C@@H](NC(=O)c1ccccc1)c1ccccc1 0.108
CO[C@H]1O[C@H](CO)[C@@H](OC(=O)CCc2ccccc2)[C@@H]2OC(=O)[C@H](Cc3cccc(Br)c3)C/C=C/C[C@@H](Cc3cccc(Br)c3)C(=O)O[C@@H]12 0.258
C=CCC(OC(C)=O)[C@@H]1[C@@H](N(Cc2cccc3ccccc23)C(=O)c2ccc(C)cc2)c2cc(OCCCO)ccc2N1C(=O)c1ccc(-c2ccccc2)cc1 (stereo partly specified) -0.0961
Cc1ccc(N2C(=O)c3ccccc3[C@](C)(C(=O)O)[C@@H]2c2ccc(CO)cc2)nc1 -0.313
C[C@@H]1CC[C@H]2C(=O)N3[C@@H](CC[C@@H](C)[C@@H]3c3cccc(N4CCOCC4)c3)C(=O)N2[C@H]1c1cccc(N2CCOCC2)c1 -0.354
Cc1ccc(S[C@]2(C(=O)NCCN3CCOCC3)CC(=O)N(C3Cc4ccccc4C3)[C@@H]2c2ccc(CO)cc2I)cc1 2.61
N#Cc1ccc(NN2C(C(O)c3ccc(I)cc3)C=CC3C(=O)N(c4ccccc4)C(=O)C32)cc1 (stereo unspecified) 0.128
CCOC(=O)[C@H]1C/C=C/C[C@H](C(=O)OCC)C(=O)O[C@H]2[C@@H](OC)O[C@H](CO)[C@@H](OC(=O)Nc3ccc(Br)cc3)[C@@H]2OC1=O 0.285
C[C@@H]1C=CCC(=O)OC[C@H]2O[C@@H](C=C[C@@H]2O)[C@H](C)C=CCC(=O)OC[C@H]2O[C@H]1C=C[C@@H]2O 1.21
CO[C@@H]1COC(=O)[C@H](C)NC(=O)CC=C[C@@H](C)[C@H](NS(=O)(=O)c2ccc(C)cc2)COC(=O)CC=C[C@@H]1C 0.237
C=C(CCCC)/C(=C/C[C@@H](OC(=O)c1ccncc1)c1cccc(OCCO)c1)c1cc(C(=O)OC)ccc1OC -0.259
[N-]=[N+]=NCc1ccccc1C[C@]1(C(N)=O)N=C(c2ccc(OCCCO)cc2)O[C@H]1c1ccccc1CN=[N+]=[N-] -0.469
CCCCO[C@H]1C[C@H]2C(Br)=C[C@@]1(CO)C(=O)[C@]21CO1 -0.442
CC(C)N1CC=CC23O[C@@H]4/C=C\CCCOC(=O)C4[C@H]2C(=O)N(CCCCCO)[C@@H]3C1=O (stereo partly specified) -0.0102
CO[C@@H]1COC(=O)[C@H](C)NC(=O)CC=C[C@@H](C)[C@H](OC)COC(=O)[C@H](C)NC(=O)CC=C[C@H]1C 0.137
CCOC(=O)C[C@H]1[C@H](OC(=O)Cc2ccc3c(c2)OCO3)[C@@H](NC(=O)c2ccc3ccccc3c2)c2cc(OCCCO)ccc2N1C(=O)Cc1ccc(OC)cc1 0.563
CCCN1C(=O)[C@@]2(CCS(=O)(=O)c3ccccc3)N=C(c3ccc(OCCCO)cc3)O[C@H]2c2ccccc21 -0.113
CCCC[C@@H]1C[C@H]1[C@@H](NC(=O)c1cccs1)c1ccc(Cl)cc1 2.33
C[C@H]1COC(=O)[C@@H]2CCCN2C(=O)[C@@H](C)COC(=O)[C@@H]2CCCN2C1=O -0.221
[N-]=[N+]=NCc1ccccc1C[C@@]1(C(=O)O)N=C(c2ccc(OCCCO)cc2)O[C@@H]1c1ccccc1N=[N+]=[N-] 0.198
O=C1C2C=CC(C(O)C(c3ccccc3)c3ccccc3)N(Nc3ccc([N+](=O)[O-])cc3)C2C(=O)N1c1ccccc1 (stereo unspecified) -0.214
CO[C@H]1COC(=O)[C@H](CCSC)NC(=O)CC=C[C@@H](C)COC(=O)[C@@H](OCc2ccccc2)C=C[C@@H]1C -0.273
CCC(=O)[C@]12O[C@@]3([C@@H]4C(=O)OCC[C@@H]41)N(Cc1ccccc1)C(C)=C(C(=O)OC)[C@@H](c1ccccc1)N3C2=O -0.428
COC(=O)[C@@]1(Cc2ccc(OC)cc2)[C@H]2c3cc(C(=O)N(C)C)n(CCc4ccc(OC)c(Br)c4)c3C[C@H]2CN1C(=O)c1ccccc1 -0.665
C#CCCCON=C1C[C@@H](O)[C@@H](O)[C@@H]2[C@@H]3C(=O)N(Cc4ccc5c(c4)OCO5)C(=O)[C@@H]3CC[C@H]12 0.756
COC(=O)c1c(CC[C@@H](CO)NC(=O)N[C@H](Cn2cc(-c3cncn3C)nn2)C(C)C)oc(C(C)=O)c1C(=O)OC 0.24
CCOC(=O)C1=CC[C@@H](c2ccc(-c3ccc(OCc4ccccc4)cc3)c(OC)c2)N(S(=O)(=O)c2ccc(C)cc2)[C@H]1c1ccccc1 1.53
